High-throughput results as filed in PubChem.
Rows were chosen to be rich in hits. Some 3.5% of all compounds tested hit in one or more screens of this group.
BoNT-F LC inh – inhibitors of Botulinum neurotoxin F light chain protease | Multiplex microsphere protease cleavage assay, flow cytometry | inhibition, % at 10 µM | 360,000 compounds, 0.22% hits | AID 588497; in the data active = inhibition above about 35%, passing the limit was not always enough; inconclusive = no clear call, values can overlap the other calls; also: plate controls were buffer without enzyme for full effect and enzyme alone for no effect
Anthrax LF prot – anthrax lethal factor protease inhibition; P15917; multiplex microsphere protease cleavage assay, LF; inhibition, % at 10 µM; 360,000 compounds, 0.12% hits; AID 588501; also: plate controls were buffer without enzyme for full effect and enzyme alone for no effect
Target sequence (P15917 whole entry, looked up): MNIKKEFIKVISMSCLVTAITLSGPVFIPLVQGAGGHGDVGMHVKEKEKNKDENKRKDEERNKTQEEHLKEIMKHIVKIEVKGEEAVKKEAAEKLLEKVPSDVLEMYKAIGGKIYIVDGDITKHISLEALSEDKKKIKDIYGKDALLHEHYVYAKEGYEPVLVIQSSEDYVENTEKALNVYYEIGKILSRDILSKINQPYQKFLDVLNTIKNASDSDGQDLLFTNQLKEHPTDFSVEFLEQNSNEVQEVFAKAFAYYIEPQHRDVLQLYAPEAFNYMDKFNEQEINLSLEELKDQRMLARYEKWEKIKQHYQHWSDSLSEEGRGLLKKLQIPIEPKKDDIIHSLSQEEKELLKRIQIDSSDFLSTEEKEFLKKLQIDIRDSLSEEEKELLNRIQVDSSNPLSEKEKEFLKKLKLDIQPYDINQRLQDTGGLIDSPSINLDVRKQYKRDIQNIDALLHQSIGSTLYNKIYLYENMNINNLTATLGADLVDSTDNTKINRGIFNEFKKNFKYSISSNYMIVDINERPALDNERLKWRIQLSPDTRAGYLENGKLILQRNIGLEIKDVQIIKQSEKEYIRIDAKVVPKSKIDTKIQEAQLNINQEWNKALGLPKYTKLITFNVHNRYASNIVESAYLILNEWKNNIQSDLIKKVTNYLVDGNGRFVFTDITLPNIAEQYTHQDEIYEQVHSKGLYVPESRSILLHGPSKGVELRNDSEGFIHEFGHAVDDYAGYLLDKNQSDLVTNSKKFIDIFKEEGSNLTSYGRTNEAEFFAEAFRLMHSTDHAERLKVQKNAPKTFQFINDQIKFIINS
Autofluor counter – counter-screen for toxin protease inhibitors: compound fluorescence; compound autofluorescence counterscreen, microsphere flow cytometry; stronger effect = higher value; fluorescence intensity (no concentration beside the values); 360,000 compounds, 3.1% hits; AID 624483; in the data active = fluorescence intensity above about 16000; inconclusive = no clear call, values can overlap the other calls
BoNT A protease – BoNT A light chain protease inhibition. multiplex microsphere protease substrate cleavage, flow cytometry. inhibition, % at 10 µM. 360,000 compounds, 0.17% hits; also: plate controls were buffer without enzyme for full effect and enzyme alone for no effect
* hit, by the source's call; ? = inconclusive. Rule as the data show it, unless noted: active = inhibition above about 30%; inconclusive = no clear call, values can overlap the other calls; inactive = below that.

SMILES	BoNT-F LC inh	Anthrax LF prot	Autofluor counter	BoNT A protease
Cc1ccc(NC(=O)CN2C(=O)NC3(CCCCC3)C2=O)cc1S(=O)(=O)N1CCOCC1	2	-6	4028	0
Cc1ccc(CN2CCN(/N=C/c3ccc(Cl)c([N+](=O)[O-])c3)CC2)cc1	2	-1	4128	-1
COc1cccc(NC(=O)COc2ccc(C(=S)N3CCN(C)CC3)cc2OC)c1	8	-1	5637	-1
O=C(Cc1c(O)c2ccccc2[nH]c1=O)N(Cc1ccccc1)Cc1ccccc1	-2	-3	22649*	1
CN(CC(=O)OCC(N)=O)S(=O)(=O)c1ccc(Cl)cc1	-5	-3	3563	-1
CCOC(=O)[C@]12CCC=C1N(Cc1ccc(Cl)cc1Cl)C(=O)[C@H](CC(=O)NCc1ccc(OC)c(OC)c1)C2	2	2	6048	-1
Cn1c2ccc(F)cc2c2ncn(CCCN(CCO)CCO)c(=O)c21	-1	-4	21356*	-2
C#CCNc1c(C)c(C)nc2ncnn12	-6	-1	24659*	-4
Cc1ccccc1C(=O)NC1CCN(CC(=O)Nc2ccccc2Cl)CC1	9	1	3584	4
CCOc1ccc(NC(=O)COc2ccc(-n3cnnn3)cc2)cc1	?	?	5638	?
C=CCNC(=O)c1ccc(N(Cc2ccc(Cl)cc2)S(C)(=O)=O)cc1	39*	10	3005	1
COc1ccc(CNc2oc(COc3ccccc3)nc2C#N)cc1	3	-10	9489	1
Cc1cc(C)n2nc(CC(=O)NC3CCCCCC3)nc2n1	-4	-2	19846*	-1
Cc1ccc(NC2c3ncccc3C(=O)N2Cc2ccc(F)cc2)cc1 (stereo not drawn)	-6	-6	10645	-2
O=C1C(=O)c2ccc(-c3ccccc3)cc2-c2ccccc21	0	-1	16446*	0
CC(=O)N1CCN(Cc2nc3cc(NC(=O)C4CCCCC4)ccc3n2C)CC1	-1	2	20181*	?
COc1cc(CNCCO)ccc1OCC(=O)Nc1ccc(Br)cc1	-3	-1	22933*	2
C/C(=C\C(=O)c1ccc(C)o1)Nc1ccc2c(c1)OCO2	-12	-12	23606*	-2
O=C(c1ccccc1Cl)N(C(=O)c1ccccc1Cl)c1nccc(-c2cccs2)n1	0	-10	9665	0
CC(C)NC(=O)Nc1ccc2c(c1)C(=O)N([C@H](C)CO)C[C@@H](C)[C@@H](CN(C)C(=O)NC1CCCCC1)O2	-5	-3	4053	0
CC1CCc2c(sc(N)c2C(N)=O)C1 (stereo not drawn)	-4	1	17162*	-3
CC(C)Cn1cnc2c(SCCc3ccccc3)nc(N)nc21	-7	-4	3683	0
COc1ccc(-n2nnnc2SCC(=O)Nc2nnn(C)n2)cc1	0	-2	22244*	2
CCN1CCN(c2nc3ccccn3c(=O)c2/C=C(\C#N)S(=O)(=O)c2ccccc2)CC1	?	33*	4035	?
Nc1nc(-c2cccnc2)nn1C(=O)COc1ccccc1	-6	-2	24503*	-2
SMILES	BoNT-F LC inh	Anthrax LF prot	Autofluor counter	BoNT A protease
O=C(c1ccco1)N1CCCSC1=Nc1ccccc1	-3	-2	21959*	-1
COc1ccccc1-n1nnnc1SCC(=O)Nc1ccccn1	5	-10	19311*	4
COc1cccc(N2C(=O)C(CC(=O)Nc3ccccc3)N(C3CCCCC3)C2=O)c1 (stereo not drawn)	6	-4	19391*	3
CC1=C(C(=O)Nc2ccccc2F)C(c2cccs2)NC(=S)N1 (stereo not drawn)	-4	-2	4809	1
CC(C(=O)N1CCN(c2ccc(Cl)cc2)CC1)c1ncc(C(F)(F)F)cc1Cl (stereo not drawn)	-1	-3	16547*	-1
COC(=O)c1c(NC(=O)c2ccoc2C)sc2c1CCC2	-18	-6	4198	-1
CCC(=O)Oc1ccc(-c2cnc3ccccc3n2)cc1	3	-3	10525	1
CCn1c(CNC(=O)c2cccs2)nnc1SCC(=O)Nc1ccc(Cl)cc1	-5	-5	17189*	-2
CN(C)c1ccc(C2Nc3ccccc3C(=O)N2CCCN2CCOCC2)cc1 (stereo not drawn)	-1	-5	5817	0
O=C1CN(C(=O)CSc2nnnn2-c2ccc(Cl)cc2)c2ccccc2N1	3	-2	21884*	?
CCCCn1c(SCC(=O)Nc2nnc(CC)s2)nc2c1c(=O)n(C)c(=O)n2C	4	-3	21466*	?
CCOc1ccc(S(=O)(=O)N2CCC(C(=O)NCc3ccccn3)CC2)cc1C	4	-10	4118	3
Cc1ccc(C(=O)Nc2ccc(NC(=O)c3ccc(C)o3)cc2)o1	0	14	2890	-3
CCOC(=O)Nc1ccc2c(c1)Nc1ccccc1S2	-4	-2	20181*	?
CCN(CC)CCN1C(=O)C(=O)/C(=C(/O)c2c(C)[nH]c(C(=O)OC)c2C)C1c1cccc(OC)c1 (stereo not drawn)	-4	-4	18213*	-4
COc1cc2c(=O)n(CCC(=O)NCC3CCCO3)c(=O)n(CC(=O)Nc3ccc(C)cc3C)c2cc1OC (stereo not drawn)	-17	3	2963	0
